Measured values from PubChem BioAssay (NCI).
This is part of a sample that, as a whole, favours compounds with a hit. Of some 83,000 tested, about 20% had one in any assay.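 Single-dose data. Exposure time 48 hours. Values below 10 considered active.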 Calls of active or inactive are those of the source.

Tests used:
Experiment in all cases: NCI-60 one-dose screen, 48 h (100 = growth as untreated, 0 = no growth, -100 = all killed)
Settings in all cases: 10 µM unless noted
HCT-15 colon = test system: HCT-15 colon
HT29 colon = test system: HT29 colon
SNB-19 CNS = test system: SNB-19 CNS
U251 CNS = test system: U251 CNS
PC-3 prostate = test system: PC-3 prostate
SK-MEL-5 melanoma = test system: SK-MEL-5 melanoma
UACC-62 melanoma = test system: UACC-62 melanoma
LOX IMVI melanoma = test system: LOX IMVI melanoma
SK-MEL-28 melanoma = test system: SK-MEL-28 melanoma
SK-MEL-2 melanoma = test system: SK-MEL-2 melanoma
EKVX NSCLC = test system: EKVX NSCLC
SN12C renal = test system: SN12C renal
TK-10 renal = test system: TK-10 renal
ACHN renal = test system: ACHN renal
A498 renal = test system: A498 renal
CCRF-CEM leukemia = test system: CCRF-CEM leukemia
MOLT-4 leukemia = test system: MOLT-4 leukemia
UO-31 renal = test system: UO-31 renal
CAKI-1 renal = test system: CAKI-1 renal

Measured: growth

Cc1c(C(=N)C(C#N)C#N)c(=N)oc2c1ccc1ccccc12
inactive: HCT-15 colon 74.2% | HT29 colon 93.3% | SNB-19 CNS 103% | U251 CNS 87.4% | PC-3 prostate 97.8% | SK-MEL-5 melanoma 83.7% | UACC-62 melanoma 78.3% | LOX IMVI melanoma 92.8% | SK-MEL-28 melanoma 124% | SK-MEL-2 melanoma 26.6% | EKVX NSCLC 26.9% | SN12C renal 88.7% | TK-10 renal 121% | ACHN renal 86.4% | A498 renal 85.2% | CCRF-CEM leukemia 66.1% | MOLT-4 leukemia 64.3%

COc1cc(-c2nn(-c3cccc(NC(=O)c4ccc(Cl)c(C(F)(F)F)c4)c3)cc2-c2ccncc2)ccc1Cl
inactive: HCT-15 colon 51.7% | HT29 colon 50.1% | SNB-19 CNS 66% | U251 CNS 32.5% | PC-3 prostate 18.6% | SK-MEL-5 melanoma 17.5% | UACC-62 melanoma 32.8% | LOX IMVI melanoma 32.2% | SK-MEL-28 melanoma 41.6% | SK-MEL-2 melanoma 18.9% | SN12C renal 57.3% | UO-31 renal 37.1% | TK-10 renal 69.5% | ACHN renal 39.1% | CAKI-1 renal 61.1% | A498 renal 11.8% | CCRF-CEM leukemia 12.4% | MOLT-4 leukemia 20.3%

CCC(=O)OC1=CN2C(=NC(c3ccc(N)cc3)=CC2c2cc(OC)c(OC)c(OC)c2)S1 (stereo not given)
active: HT29 colon 3.44% | CCRF-CEM leukemia 8.95%
inactive: HCT-15 colon 27.6% | SNB-19 CNS 83.8% | U251 CNS 46.3% | PC-3 prostate 49% | SK-MEL-5 melanoma 66.9% | UACC-62 melanoma 78% | LOX IMVI melanoma 45.3% | SK-MEL-28 melanoma 50.8% | SK-MEL-2 melanoma 64% | SN12C renal 53.5% | UO-31 renal 58.7% | TK-10 renal 79.2% | ACHN renal 60.5% | CAKI-1 renal 75.1% | A498 renal 81.9% | MOLT-4 leukemia 39.8%

COc1ccc(-c2nc3sc(-c4cc(OC)c(OC)c(OC)c4)nn3c2/C=C2/C(=O)Nc3ccc(F)cc32)cc1
inactive: SNB-19 CNS 11% | LOX IMVI melanoma 17.8% | A498 renal 96.7% | CCRF-CEM leukemia 20.6%
active: HCT-15 colon -3.94% | HT29 colon -49.9% | U251 CNS -87.4% | PC-3 prostate -25% | SK-MEL-5 melanoma -39.2% | UACC-62 melanoma -26.1% | SK-MEL-28 melanoma -72.8% | SK-MEL-2 melanoma -10.8% | SN12C renal -29.2% | UO-31 renal -33.4% | TK-10 renal -52.2% | ACHN renal -15.7% | CAKI-1 renal 4.52%

Nc1ccc(C(=O)CSc2nc3ccccc3[nH]2)cc1
inactive: HCT-15 colon 99.6% | HT29 colon 110% | SNB-19 CNS 102% | U251 CNS 96.9% | PC-3 prostate 104% | SK-MEL-5 melanoma 97.9% | UACC-62 melanoma 90.6% | LOX IMVI melanoma 106% | SK-MEL-28 melanoma 116% | SK-MEL-2 melanoma 121% | EKVX NSCLC 81.7% | SN12C renal 102% | TK-10 renal 109% | ACHN renal 110% | CAKI-1 renal 96.1% | A498 renal 87.5% | CCRF-CEM leukemia 106% | MOLT-4 leukemia 124%

Fc1ccc(Nc2nc(NCCNc3ccnc4cc(Cl)ccc34)nc(N3CCOCC3)n2)cc1
active: HT29 colon -45.5% | SK-MEL-28 melanoma -98.5% | A498 renal 8.73%
inactive: HCT-15 colon 10.5% | SNB-19 CNS 86.7% | U251 CNS 39% | PC-3 prostate 38.2% | SK-MEL-5 melanoma 43.2% | UACC-62 melanoma 47.7% | LOX IMVI melanoma 15.5% | SK-MEL-2 melanoma 50.7% | SN12C renal 63.8% | UO-31 renal 45.2% | TK-10 renal 86.2% | ACHN renal 55.4% | CAKI-1 renal 76.9% | CCRF-CEM leukemia 49.1% | MOLT-4 leukemia 25.2%

O=C(O)COc1ccc(-c2cssc2=S)cc1
inactive: HCT-15 colon 99.4% | HT29 colon 87.5% | SNB-19 CNS 105% | U251 CNS 98.2% | PC-3 prostate 104% | SK-MEL-5 melanoma 100% | UACC-62 melanoma 107% | LOX IMVI melanoma 96.6% | SK-MEL-28 melanoma 108% | SK-MEL-2 melanoma 90.8% | SN12C renal 103% | UO-31 renal 88.9% | TK-10 renal 93.9% | ACHN renal 103% | CAKI-1 renal 104% | A498 renal 88.2% | CCRF-CEM leukemia 90.3% | MOLT-4 leukemia 102%

COc1cc(-c2nn(-c3cccc(NC(=O)Nc4cccc(C(F)(F)F)c4)c3)cc2-c2ccncc2)ccc1Cl
inactive: SNB-19 CNS 23.5% | CAKI-1 renal 11.5%
active: HCT-15 colon 5.28% | HT29 colon -64% | U251 CNS -82.2% | PC-3 prostate -23% | SK-MEL-5 melanoma -97.8% | UACC-62 melanoma -76.1% | LOX IMVI melanoma -64.2% | SK-MEL-28 melanoma -18.6% | SK-MEL-2 melanoma -71.2% | SN12C renal 7.22% | UO-31 renal 7.94% | TK-10 renal 2.65% | ACHN renal 6.54% | A498 renal -5.17% | CCRF-CEM leukemia -9.68% | MOLT-4 leukemia -26.3%

Cc1csc(NC(c2ccccc2)c2c(C)nc3ccccn23)n1 (stereo not given)
inactive: HCT-15 colon 100% | HT29 colon 98% | SNB-19 CNS 93.5% | U251 CNS 94.7% | PC-3 prostate 82.6% | SK-MEL-5 melanoma 99.6% | UACC-62 melanoma 94.2% | LOX IMVI melanoma 96.5% | SK-MEL-28 melanoma 110% | SK-MEL-2 melanoma 107% | SN12C renal 99.9% | UO-31 renal 76% | TK-10 renal 111% | ACHN renal 102% | CAKI-1 renal 94.5% | A498 renal 70.9% | CCRF-CEM leukemia 101% | MOLT-4 leukemia 92.3%

O=C(Nc1ccc2c(c1)OCCO2)C(=O)c1c[nH]c2ccccc12
active: HT29 colon 4.06%
inactive: HCT-15 colon 33.5% | SNB-19 CNS 46.9% | U251 CNS 34% | PC-3 prostate 28.9% | SK-MEL-5 melanoma 29.7% | UACC-62 melanoma 33.1% | LOX IMVI melanoma 36.1% | SK-MEL-28 melanoma 53% | EKVX NSCLC 52.9% | SN12C renal 42.4% | UO-31 renal 50.9% | TK-10 renal 75.1% | ACHN renal 57.4% | CAKI-1 renal 49.7% | A498 renal 26.3% | MOLT-4 leukemia 16.8%

COc1cccc(-c2cc3c(O)cc(C#N)cc3[nH]2)c1
inactive: HCT-15 colon 80.9% | HT29 colon 94.6% | SNB-19 CNS 93.1% | U251 CNS 85.3% | PC-3 prostate 81.8% | SK-MEL-5 melanoma 82.1% | UACC-62 melanoma 70.9% | LOX IMVI melanoma 92.4% | SK-MEL-28 melanoma 97.8% | EKVX NSCLC 77.8% | SN12C renal 66.1% | UO-31 renal 106% | TK-10 renal 97.9% | ACHN renal 87.6% | CAKI-1 renal 88.4% | A498 renal 71.7% | MOLT-4 leukemia 81.8%

COc1ccc(-c2ccc(C)n2-c2ccc(-c3nc4cc(Cl)ccc4s3)cc2)cc1
inactive: HCT-15 colon 105% | HT29 colon 100% | SNB-19 CNS 103% | U251 CNS 98.2% | PC-3 prostate 113% | SK-MEL-5 melanoma 97.9% | UACC-62 melanoma 85.2% | LOX IMVI melanoma 95.8% | SK-MEL-28 melanoma 125% | EKVX NSCLC 90.3% | SN12C renal 90.5% | UO-31 renal 85% | TK-10 renal 81.6% | ACHN renal 108% | CAKI-1 renal 79.9% | A498 renal 91.4%

O=S(=O)(NCCNc1nccc(-c2c(-c3cccc(O)c3)nc3sccn23)n1)c1ccc(F)cc1
inactive: HCT-15 colon 81% | HT29 colon 38.3% | SNB-19 CNS 111% | U251 CNS 79.4% | PC-3 prostate 65.7% | SK-MEL-5 melanoma 39.8% | UACC-62 melanoma 16.7% | LOX IMVI melanoma 38.5% | SK-MEL-28 melanoma 43.5% | SK-MEL-2 melanoma 41.7% | SN12C renal 63.9% | TK-10 renal 108% | ACHN renal 60.2% | CAKI-1 renal 82.7% | A498 renal 76.4% | CCRF-CEM leukemia 41.7% | MOLT-4 leukemia 44.5%

COc1ccc(-c2c(N)n[nH]c2-c2cc3c(c(OC)c2OC)OCO3)cc1
inactive: HCT-15 colon 101% | HT29 colon 103% | SNB-19 CNS 104% | U251 CNS 94.1% | PC-3 prostate 101% | SK-MEL-5 melanoma 110% | UACC-62 melanoma 82.9% | LOX IMVI melanoma 95% | SK-MEL-28 melanoma 104% | EKVX NSCLC 92.4% | SN12C renal 92.5% | UO-31 renal 84% | TK-10 renal 101% | ACHN renal 96.9% | CAKI-1 renal 94.4% | A498 renal 75.7% | MOLT-4 leukemia 96.5%

Cc1ccc(S(=O)(=O)/C(=C\c2ccc(Cl)cc2)C(=O)c2ccccc2)cc1
inactive: HCT-15 colon 100% | HT29 colon 123% | SNB-19 CNS 95.7% | U251 CNS 102% | PC-3 prostate 96.4% | SK-MEL-5 melanoma 103% | UACC-62 melanoma 101% | LOX IMVI melanoma 104% | SK-MEL-28 melanoma 100% | SN12C renal 98.9% | UO-31 renal 90.1% | TK-10 renal 124% | ACHN renal 109% | CAKI-1 renal 87.3% | A498 renal 99.4% | CCRF-CEM leukemia 97.7% | MOLT-4 leukemia 99.1%

O=C(Nc1ccc2c(c1)OCO2)C(=O)c1c[nH]c2cc(F)ccc12
active: LOX IMVI melanoma 8.88%
inactive: HCT-15 colon 57.2% | HT29 colon 62% | SNB-19 CNS 85.1% | U251 CNS 58.4% | PC-3 prostate 63.8% | SK-MEL-5 melanoma 58% | UACC-62 melanoma 22% | SK-MEL-28 melanoma 30.7% | EKVX NSCLC 72.4% | SN12C renal 79.5% | UO-31 renal 71.2% | TK-10 renal 72.7% | ACHN renal 44.9% | CAKI-1 renal 32.7% | A498 renal 55% | MOLT-4 leukemia 63.1%

COc1ccc(C(=O)N2NC(=O)/C(=C/c3ccccc3F)N=C2c2ccccc2)cc1
inactive: HCT-15 colon 112% | HT29 colon 113% | SNB-19 CNS 99% | U251 CNS 96.7% | PC-3 prostate 104% | SK-MEL-5 melanoma 113% | UACC-62 melanoma 102% | LOX IMVI melanoma 102% | SK-MEL-28 melanoma 112% | EKVX NSCLC 103% | SN12C renal 99% | UO-31 renal 89.8% | TK-10 renal 108% | ACHN renal 122% | CAKI-1 renal 98.9% | A498 renal 104% | MOLT-4 leukemia 109%
